In the library only some 2.5% were active in any assay of this set; here they are far more common.
MEKK2mut PB1 HTS: MEK5 binding signal on mutant MEKK2 PB1, primary screen, biochemical, multiplex bead flow cytometry, Alexa488-MEK5; percent response, % at 10 µM; AID 1530, 2009; Alexa488-MEK5 binding to MEKK2 mutant; 0.35% of 290,000 active; in the data active = percent response above about 24%, passing the limit was not always enough
MEKK2wt PB1 HTS: modulators of MEK5 binding to wildtype MEKK2, primary screen, biochemical, multiplex bead flow cytometry, Alexa488-MEK5; 1.1% of 290,000 active; Alexa488-MEK5 binding to MEKK2 WT; actives lie on both sides; AID 1531, 2009; binding response (% of control), % at 10 µM; in the data active = binding response below about 67% or above about 130%
GRK2 inh: compounds blocking aptamer binding on GRK2 – biochemical, human GRK2, bead flow cytometry, HTS, primary screen; Beta-adrenergic receptor kinase 1 (Homo sapiens), P25098; FAM-aptamer displacement from GRK2; inhibition of aptamer binding, % at 10 µM; 0.59% of 330,000 active;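 active = inhibition of aptamer binding above 40%, roughly 3 SD of noise, on plates passing a quality check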;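 note: median bead fluorescence of bound FAM aptamer so fluorescent compounds give negative values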
Target sequence (P25098 whole entry, looked up): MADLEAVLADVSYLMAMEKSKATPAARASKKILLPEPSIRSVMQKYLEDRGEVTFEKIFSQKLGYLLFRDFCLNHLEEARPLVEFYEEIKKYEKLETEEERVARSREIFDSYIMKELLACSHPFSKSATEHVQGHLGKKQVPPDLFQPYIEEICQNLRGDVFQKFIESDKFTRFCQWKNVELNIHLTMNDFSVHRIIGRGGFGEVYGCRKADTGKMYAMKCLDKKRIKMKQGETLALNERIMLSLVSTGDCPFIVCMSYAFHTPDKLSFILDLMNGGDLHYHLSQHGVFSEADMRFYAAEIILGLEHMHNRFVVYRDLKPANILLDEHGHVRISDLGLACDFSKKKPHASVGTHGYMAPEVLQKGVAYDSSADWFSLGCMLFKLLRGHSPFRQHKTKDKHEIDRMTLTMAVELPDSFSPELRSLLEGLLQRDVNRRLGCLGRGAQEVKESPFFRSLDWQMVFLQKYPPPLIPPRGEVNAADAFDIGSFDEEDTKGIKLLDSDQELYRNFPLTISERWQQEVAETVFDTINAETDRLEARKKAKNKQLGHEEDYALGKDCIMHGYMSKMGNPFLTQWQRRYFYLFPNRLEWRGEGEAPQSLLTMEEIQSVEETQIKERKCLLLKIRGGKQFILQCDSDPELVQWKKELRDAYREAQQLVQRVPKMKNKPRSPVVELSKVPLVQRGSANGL
MEKK3 PB1 HTS: modulators of MEKK3-MEK5 PB1 binding, primary screen, biochemical, wildtype MEKK3, multiplex bead flow cytometry, Alexa488-MEK5 | Mitogen-activated protein kinase kinase kinase 3 (Homo sapiens), Q99759 | bead-based flow cytometry, Alexa488-MEK5 binding to MEKK3; actives lie on both sides; 0 = blocked by unlabeled MEK5, 100 = vehicle | binding response (% of control), % at 10 µM | 1.4% of 290,000 active;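 active = binding response more than 3 SD above or below the average of its plate-row segment, actives on both sides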;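 note: Alexa488 bead fluorescence after subtracting the streptavidin-only scavenger bead signal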
MEKK2wt confirm: modulators of MEK5 binding to wildtype MEKK2, confirmation, biochemical, single concentration, multiplex bead flow cytometry; shares compounds with MEKK3 PB1 HTS; Alexa488-MEK5 binding to MEKK2 WT; actives lie on both sides; binding response (% of control), % at 10 µM; 2.4% of 5,900 active; AID 1892, 2009; in the data active = binding response below about 16% or above about 210%; inactive = in between
MEKK2mut-MEK5: mutant MEKK2 PB1-MEK5 binding signal retest – biochemical, single concentration, multiplex bead flow cytometry, confirmation; 2% of 5,900 active; percent response, % at 10 µM; shares compounds with MEKK3 PB1 HTS; Alexa488-MEK5 binding to MEKK2 mutant; in the data active = percent response mostly above about 71%, no sharp cut-off; inactive = mostly below about 38%;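 note: higher means compound restores mutant binding toward wildtype level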
MEKK3-MEK5 inh: MEKK3 wild-type PB1 binding to MEK5, inhibitors, confirmation, biochemical, bead multiplex flow cytometry, single concentration, wildtype. Alexa488-MEK5 binding to MEKK3; active compounds read low. 1.8% of 5,900 active. shares compounds with MEKK3 PB1 HTS. binding response (% of control), % at 10 µM;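 active = binding response below 72% of control, or above a set upper limit, though filed actives all read lower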;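 note: 100% = DMSO only wells and 0% = binding blocked by excess unlabeled MEK5; lower values mean stronger disruption of MEK5 binding to MEKK3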
An asterisk follows results filed as active; ! = a repeat was not active; [ ] = another dose, or the depositor's remark.

CCOc1ccccc1C1CC(=O)NC2=C1C(=O)CCC2 (stereo not drawn) was read as MEKK2mut PB1 HTS 6.0, MEKK2wt PB1 HTS 103.0, GRK2 inh 22.0 and MEKK3 PB1 HTS 104.0.
Cc1ccnc(NC(=O)c2cc(S(=O)(=O)N3CCCCC3)ccc2Cl)c1 was read as MEKK2mut PB1 HTS 8.0, MEKK2wt PB1 HTS 125.0, GRK2 inh 0.0, MEKK3 PB1 HTS 134.0*, MEKK2wt confirm 104.0, MEKK2mut-MEK5 7.0 and MEKK3-MEK5 inh 106.0.
For CCC(COC)NCc1cn(-c2ccc(F)cc2F)nc1-c1ccccc1C (stereo not drawn) the results were MEKK2mut PB1 HTS -7.0, MEKK2wt PB1 HTS 107.0, GRK2 inh 0.0 and MEKK3 PB1 HTS 103.0.
`COc1ccc(-c2nnn(CC(=O)NC3CCCc4ccccc43)n2)cc1OC` (stereo not drawn) gave MEKK2mut PB1 HTS 5.0, MEKK2wt PB1 HTS 115.0, GRK2 inh 6.0, MEKK3 PB1 HTS 122.0*, MEKK2wt confirm 102.0, MEKK2mut-MEK5 1.0 and MEKK3-MEK5 inh 100.0.
`COc1ccc(/C=N\NC(=O)CC(=O)Nc2cccc(Cl)c2)cc1OC` gave MEKK2mut PB1 HTS -10.0, MEKK2wt PB1 HTS 77.0, GRK2 inh 0.0, MEKK3 PB1 HTS 73.0*[inhibitor], MEKK2wt confirm 103.0, MEKK2mut-MEK5 4.0 and MEKK3-MEK5 inh 103.0.
`Fc1ccc([C@@H]2CCNC[C@H]2COc2ccc3c(c2)OCO3)cc1` gave MEKK2mut PB1 HTS 6.0, MEKK2wt PB1 HTS 144.0*!, MEKK3 PB1 HTS 112.0, MEKK2wt confirm 128.0, MEKK2mut-MEK5 13.0 and MEKK3-MEK5 inh 101.0.
For COc1cc(/C=N/NC(=O)/C(=C\c2ccc3c(c2)OCO3)NC(=O)c2ccccc2)ccc1O the results were MEKK2mut PB1 HTS 1.0, MEKK2wt PB1 HTS 103.0, GRK2 inh 1.0, MEKK3 PB1 HTS 142.0*, MEKK2wt confirm 104.0, MEKK2mut-MEK5 5.0 and MEKK3-MEK5 inh 107.0.
For O=C(NNC(=S)Nc1cccc(C(F)(F)F)c1)c1ccc(Cl)cc1Cl the results were MEKK2mut PB1 HTS 3.0, MEKK2wt PB1 HTS 116.0, GRK2 inh 2.0, MEKK3 PB1 HTS 162.0*, MEKK2wt confirm 101.0, MEKK2mut-MEK5 -2.0 and MEKK3-MEK5 inh 102.0.
`O=C(NCCc1ccc(Cl)cc1)c1cccnc1` gave MEKK2mut PB1 HTS -8.0, MEKK2wt PB1 HTS 95.0, GRK2 inh 0.0 and MEKK3 PB1 HTS 95.0.
`Cc1cc(C)c(NS(=O)(=O)c2c(C)noc2C)c(C)c1` gave MEKK2mut PB1 HTS 3.0, MEKK2wt PB1 HTS 101.0, GRK2 inh 4.0 and MEKK3 PB1 HTS 100.0.
For N#Cc1cc([N+](=O)[O-])ccc1N1CCCC1 the results were MEKK2mut PB1 HTS -1.0, MEKK2wt PB1 HTS 99.0, GRK2 inh 0.0 and MEKK3 PB1 HTS 99.0.
`COc1ccc(CN(C)C(C)C(=O)Nc2ccc([N+](=O)[O-])cc2Cl)cc1OC` (stereo not drawn) gave MEKK2mut PB1 HTS 18.0, MEKK2wt PB1 HTS 116.0, GRK2 inh 4.0 and MEKK3 PB1 HTS 113.0.
Screening CCOc1ccccc1CNC(=O)c1nn(CC)cc1[N+](=O)[O-] returned MEKK2mut PB1 HTS -2.0, MEKK2wt PB1 HTS 96.0, GRK2 inh 4.0 and MEKK3 PB1 HTS 103.0.
For N#CCc1nc2n(n1)Cc1ccccc1-2 the results were MEKK2wt PB1 HTS 136.0*, GRK2 inh 3.0, MEKK3 PB1 HTS 124.0*, MEKK2wt confirm 101.0, MEKK2mut-MEK5 16.0 and MEKK3-MEK5 inh 103.0.
`COc1ccccc1NC(=O)CSc1nnc(-c2ccccc2)o1` gave MEKK2mut PB1 HTS -4.0, MEKK2wt PB1 HTS 87.0, GRK2 inh 0.0 and MEKK3 PB1 HTS 89.0.
CCCOC1CCCN(C(=O)c2ccc(OC)c(OC3CCN(C(C)C)CC3)c2)C1 (stereo not drawn) was read as MEKK2mut PB1 HTS -5.0, MEKK2wt PB1 HTS 93.0, GRK2 inh 1.0 and MEKK3 PB1 HTS 99.0.
`CCN1C(=O)C(CC(=O)Nc2ccc(F)cc2)N(CCCN2CCN(c3ccc(F)cc3)CC2)C1=S` (stereo not drawn) gave MEKK2mut PB1 HTS 25.0, MEKK2wt PB1 HTS 143.0*, GRK2 inh 0.0, MEKK3 PB1 HTS 107.0, MEKK2wt confirm 133.0, MEKK2mut-MEK5 25.0 and MEKK3-MEK5 inh 108.0.
Screening Cc1nc(NC(=O)c2ccccc2)sc1-c1csc(NCCc2ccccc2)n1 returned MEKK2mut PB1 HTS -14.0, MEKK2wt PB1 HTS 69.0, GRK2 inh 0.0, MEKK3 PB1 HTS 49.0*[inhibitor], MEKK2wt confirm 121.0, MEKK2mut-MEK5 13.0 and MEKK3-MEK5 inh 108.0.
Screening Cc1cc(C2=NNC(=NCCc3ccccc3)SC2)c(C)n1-c1c(C)n(C)n(-c2ccccc2)c1=O returned MEKK2mut PB1 HTS -11.0, MEKK2wt PB1 HTS 50.0, GRK2 inh 2.0, MEKK3 PB1 HTS 50.0*[inhibitor], MEKK2wt confirm 94.0, MEKK2mut-MEK5 -5.0 and MEKK3-MEK5 inh 93.0.
Screening Cc1cc(C(F)F)n2nc(C(=O)Nc3cccc(C(F)(F)F)c3)nc2n1 returned MEKK2mut PB1 HTS 3.0, MEKK2wt PB1 HTS 104.0, GRK2 inh 2.0 and MEKK3 PB1 HTS 103.0.
`CCOc1cc(C(=S)N2CCCCC2)ccc1OCC(=O)NCc1ccccc1` gave MEKK2mut PB1 HTS -8.0, MEKK2wt PB1 HTS 87.0, GRK2 inh 25.0, MEKK3 PB1 HTS 75.0*[inhibitor], MEKK2wt confirm 107.0, MEKK2mut-MEK5 7.0 and MEKK3-MEK5 inh 106.0.
`CC(=O)Nc1cc(NC(=O)C2C3C=CC(C3)C2C(=O)O)ccc1Cl` (stereo not drawn) gave MEKK2mut PB1 HTS 1.0, MEKK2wt PB1 HTS 98.0, GRK2 inh 0.0 and MEKK3 PB1 HTS 96.0.
For O=[N+]([O-])c1ccc(Oc2cccnc2)nc1 the results were MEKK2mut PB1 HTS -16.0, MEKK2wt PB1 HTS 91.0, GRK2 inh 4.0 and MEKK3 PB1 HTS 92.0.
For COc1ccc2nc(/C(C#N)=C\c3ccc(Oc4ccc([N+](=O)[O-])cn4)cc3)[nH]c2c1 the results were MEKK2mut PB1 HTS 0.0, MEKK2wt PB1 HTS 98.0, GRK2 inh 0.0 and MEKK3 PB1 HTS 90.0.
CCOC(=O)c1cnc2c(C#N)c(C)nn2c1-c1ccccc1 was read as MEKK2mut PB1 HTS 0.0, MEKK2wt PB1 HTS 99.0, GRK2 inh 0.0 and MEKK3 PB1 HTS 100.0.

Compound activity deposited in PubChem BioAssay by NMMLSC.
